Compounds without any hit were thinned out: in the full panel of roughly 83,000, 20% have a hit.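 Assay: single dose, 48 h. Readout: percent growth (0 = no net growth; negative = cell death). Active: <10.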 Values without a mark were called inactive. The source made the active and inactive calls.
The compounds below were run on A549/ATCC NSCLC (assay: NCI-60 one-dose screen, 48 h (100 = growth as untreated, 0 = no growth, -100 = all killed)). Settings: 10 µM unless noted.

| SMILES | growth |
| --- | --- |
| COc1ccc(/C=N/Nc2c3ccccc3nc3ccccc23)cc1 | 96.5% |
| Cc1nc2sc(C(=O)Nc3ccccn3)c(N)c2cc1C(C)O (centres undefined) | 82% |
| COc1ccc(C/C(C)=C(\c2ccc(Cl)cc2)c2ccc(OCCCN(C)C)cc2)cc1 | 68.7% |
| CC1(C)CC[C@]23CC[C@]4(C)[C@H](CC[C@@H]5[C@@]6(C)C/C(=C/O)C(=O)C(C)(C)[C@@H]6CC[C@]54C)[C@H]2[C@H]1OC3 | 106% |
| Nc1ccc(Br)cc1C(F)(F)F | 102% |
| Cc1oc(-c2ccc(Cl)cc2)nc1C1=NN(C(=O)c2ccncc2)C(c2ccccc2)C1 (centres undefined) | 87.7% |
| CCN(CC)CCOc1ccc(Nc2ncc3cc(-c4c(Cl)cccc4Cl)c(=O)n(CCOC)c3n2)cc1 | 0.456% (active) |
| COc1ccc(Oc2ccc(/C=C/C(=O)c3ccc(OC)c(OC)c3)cc2)cc1 | 81.8% |
| C=CC(CC(c1ccccc1)(c1ccccc1)c1ccccc1)N(CC)CC (centres undefined) | 82.5% |
| CC[C@@H](C(=O)[C@@H](C)[C@@H](O)[C@H](C)[C@@H]1O[C@@H]([C@@H](CC)C(=O)ONC(=O)c2ccccc2O)CC[C@@H]1C)C1O[C@]2(C=CC(=O)[C@]3(CC[C@@](C)([C@H]4CC[C@](O)(CC)[C@H](C)O4)O3)O2)[C@H](C)C[C@@H]1C (some centres undefined) | 23.8% |
| C[C@H](c1nc2ccc(C#N)cc2[nH]1)[C@H]1CC[C@H]2[C@@H]3CCC4=CC(=O)CC[C@]4(C)[C@H]3CC[C@]12C | 63.9% |
| COc1ccc2[nH]cc(-c3nonc3-c3c[nH]c4ccc(Br)cc34)c2c1 | 35.3% |
| O=C(NCCN1CCOCC1)OCc1ccc2c(Cl)cc(Cl)c(O)c2n1 | 56.8% |
| COc1cccc(-c2cn3nc(-c4cn(C)c5ccccc45)sc3n2)c1 | 94.6% |
| NS(=O)(=O)c1ccc(C(=O)NN2C(=O)c3ccccc3C2=O)cc1 | 110% |
| CC(C)=CC(=O)N[C@H]1CC[C@]2(C)C3CC[C@]4(C)C(C(C)N(C)C)=CCC4C3CCC2[C@H]1O (some centres undefined) | 75.5% |
| CCCn1c(=S)sc2c(NNC(C)=O)nc(C)nc21 | 89.1% |
| Cc1nc(N/N=C/c2cn(-c3ccccc3)nc2-c2cc3ccccc3oc2=O)sc1N=Nc1ccccc1 | 96.6% |
| O=C(Nc1ncc(Cc2ccccc2)s1)c1sc2ccccc2c1Cl | 26.6% |
| COc1cc(/C=C/C(=O)c2cc(OC)c(OC)c(OC)c2)ccc1Oc1nc2c(c(=O)n(C)c(=O)n2C)n1C | -13.2% (active) |
| NC(=O)c1ccccc1OCC(=O)Nc1ccc(Cl)c(Cl)c1 | 114% |
| CCOC(=O)c1c(C)nc2ccccc2c1/C=C/c1ccc(F)cc1 | 57.7% |
| Cc1cn(C)cn1 | 94.2% |
| C#CCOc1ccc2nc(CCl)c(Cl)c(Nc3cccc(C(F)(F)F)c3)c2c1 | 94.7% |
| Cc1ccc(NC(=O)c2cc3ccccc3cc2O)c(C)c1 | 106% |

These compounds were tested on 786-0 renal in the same assay as above. Settings: 10 µM unless noted.

| SMILES | growth |
| --- | --- |
| CN(C)CCC(=O)C1CC1 | 99.4% |
| COc1cc(/C=C2\C(=O)N(CCCOc3cc(O)c4c(=O)cc(-c5ccccc5)oc4c3)c3ccccc32)cc(OC)c1O | 92.8% |
| Cc1c2ccccc2nc2cc3c(cc12)[C@H]1CC[C@]2(C)C(=O)CC[C@H]2[C@@H]1CC3 | 98% |
| COc1ccc(C(=O)/C=C/c2ccccc2)cc1S(N)(=O)=O | 64.6% |
| Cc1ccc(OCCOCCOCCOc2ccc(C)n(O)c2=S)c(=S)n1O | 40.9% |
| S=c1ccnc[nH]1 | 89.7% |
| O=C(Oc1ccc2c(c1)sc1nc(-c3ccccc3)[nH]c(=O)c12)C(F)(F)F | 51% |
| Cc1cccc(-c2nc(C(C)C)sc2-c2ccnc(NCCCNS(=O)(=O)c3ccc(Cl)cc3)c2)c1 | 76.3% |
| CN(C)CCC(CCN(C)C)(C(=O)O)c1ccccc1 | 105% |
| CC1=C2[C@@H](CC1)[C@]1(C)O[C@@](C3CCNCC3)(C[C@H]1OC(=O)CO)[C@H]2OC(=O)/C=C/c1ccccc1 | 86.2% |
| COc1ccc2c(O)c(/C=C3\N=Nc4ncccc43)oc2c1C[C@@H]1CCNC[C@H]1F | -78.3% (active) |
| CC1(C)CC[C@]2(CO)CC[C@]3(C)[C@](O)([C@H](O)C[C@@H]4[C@@]5(C)CCCNC(C)(C)[C@@H]5CC[C@]43C)[C@@H]2C1 | 101% |
| Cc1ccccc1N1CCN(C(=S)c2ccccc2)CC1 | 103% |
| C1CCC(N2CN3c4nonc4N4CN(C5CCCCC5)CN5c6nonc6N(C2)C3C45)CC1 (centres undefined) | 108% |
| COc1ccc(/C=N/Nc2c3ccccc3nc3ccccc23)cc1 | 90.8% |
| Cc1nc2sc(C(=O)Nc3ccccn3)c(N)c2cc1C(C)O (centres undefined) | 82.1% |
| COc1ccc(C/C(C)=C(\c2ccc(Cl)cc2)c2ccc(OCCCN(C)C)cc2)cc1 | 76.1% |
| CC1(C)CC[C@]23CC[C@]4(C)[C@H](CC[C@@H]5[C@@]6(C)C/C(=C/O)C(=O)C(C)(C)[C@@H]6CC[C@]54C)[C@H]2[C@H]1OC3 | 106% |
| Nc1ccc(Br)cc1C(F)(F)F | 105% |
| Cc1oc(-c2ccc(Cl)cc2)nc1C1=NN(C(=O)c2ccncc2)C(c2ccccc2)C1 (centres undefined) | 83.4% |

| SMILES | growth |
| --- | --- |
| CCN(CC)CCOc1ccc(Nc2ncc3cc(-c4c(Cl)cccc4Cl)c(=O)n(CCOC)c3n2)cc1 | 5.35% (active) |
| COc1ccc(Oc2ccc(/C=C/C(=O)c3ccc(OC)c(OC)c3)cc2)cc1 | 103% |
| C=CC(CC(c1ccccc1)(c1ccccc1)c1ccccc1)N(CC)CC (centres undefined) | 67.8% |
| CC[C@@H](C(=O)[C@@H](C)[C@@H](O)[C@H](C)[C@@H]1O[C@@H]([C@@H](CC)C(=O)ONC(=O)c2ccccc2O)CC[C@@H]1C)C1O[C@]2(C=CC(=O)[C@]3(CC[C@@](C)([C@H]4CC[C@](O)(CC)[C@H](C)O4)O3)O2)[C@H](C)C[C@@H]1C (some centres undefined) | 61.7% |
| C[C@H](c1nc2ccc(C#N)cc2[nH]1)[C@H]1CC[C@H]2[C@@H]3CCC4=CC(=O)CC[C@]4(C)[C@H]3CC[C@]12C | 67.4% |
| COc1ccc2[nH]cc(-c3nonc3-c3c[nH]c4ccc(Br)cc34)c2c1 | 61.4% |
| O=C(NCCN1CCOCC1)OCc1ccc2c(Cl)cc(Cl)c(O)c2n1 | 81.9% |
| COc1cccc(-c2cn3nc(-c4cn(C)c5ccccc45)sc3n2)c1 | 104% |
| NS(=O)(=O)c1ccc(C(=O)NN2C(=O)c3ccccc3C2=O)cc1 | 105% |
| CC(C)=CC(=O)N[C@H]1CC[C@]2(C)C3CC[C@]4(C)C(C(C)N(C)C)=CCC4C3CCC2[C@H]1O (some centres undefined) | 48.2% |
| CCCn1c(=S)sc2c(NNC(C)=O)nc(C)nc21 | 92.2% |
| Cc1nc(N/N=C/c2cn(-c3ccccc3)nc2-c2cc3ccccc3oc2=O)sc1N=Nc1ccccc1 | 97.3% |
| O=C(Nc1ncc(Cc2ccccc2)s1)c1sc2ccccc2c1Cl | 43.2% |
| COc1cc(/C=C/C(=O)c2cc(OC)c(OC)c(OC)c2)ccc1Oc1nc2c(c(=O)n(C)c(=O)n2C)n1C | -87.4% (active) |
| NC(=O)c1ccccc1OCC(=O)Nc1ccc(Cl)c(Cl)c1 | 109% |
| CCOC(=O)c1c(C)nc2ccccc2c1/C=C/c1ccc(F)cc1 | 79.5% |
| Cc1cn(C)cn1 | 97.9% |
| C#CCOc1ccc2nc(CCl)c(Cl)c(Nc3cccc(C(F)(F)F)c3)c2c1 | 76% |
| Cc1ccc(NC(=O)c2cc3ccccc3cc2O)c(C)c1 | 84.7% |

— PubChem BioAssay (NCI)
